# Rows were chosen to be rich in hits. Some 2.5% of all compounds tested hit in one or more screens of this group.
# 697 NFkB inh: inhibitors of the PMA/ionomycin-induced NF-kB reporter in 697 B cells | 697 B-cell NF-kB luciferase reporter, 16 h | inhibition, % at 4 µM | 330,000 compounds, 0.33% hits; in the data active = inhibition above about 35%
# TMEM16A act: activators or potentiators of mouse TMEM16A chloride channel; Q8BHY3; HEK293 TMEM16A/YFP-H148Q/I152L, iodide quench fluorescence; active compounds read low; B-score at 10 µM; 340,000 compounds, 0.3% hits;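 active = fluorescence-ratio B-score plate-corrected deviation score at least 3 library SD below zero, with starting fluorescence score within 5 deviations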;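 also: channel opened by trigger with iodide after compound preincubation; score built on the fluorescence ratio of max minus min over baseline; more negative score means more quench and so TMEM16A activation or potentiation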
# Target sequence (Q8BHY3 whole entry, looked up): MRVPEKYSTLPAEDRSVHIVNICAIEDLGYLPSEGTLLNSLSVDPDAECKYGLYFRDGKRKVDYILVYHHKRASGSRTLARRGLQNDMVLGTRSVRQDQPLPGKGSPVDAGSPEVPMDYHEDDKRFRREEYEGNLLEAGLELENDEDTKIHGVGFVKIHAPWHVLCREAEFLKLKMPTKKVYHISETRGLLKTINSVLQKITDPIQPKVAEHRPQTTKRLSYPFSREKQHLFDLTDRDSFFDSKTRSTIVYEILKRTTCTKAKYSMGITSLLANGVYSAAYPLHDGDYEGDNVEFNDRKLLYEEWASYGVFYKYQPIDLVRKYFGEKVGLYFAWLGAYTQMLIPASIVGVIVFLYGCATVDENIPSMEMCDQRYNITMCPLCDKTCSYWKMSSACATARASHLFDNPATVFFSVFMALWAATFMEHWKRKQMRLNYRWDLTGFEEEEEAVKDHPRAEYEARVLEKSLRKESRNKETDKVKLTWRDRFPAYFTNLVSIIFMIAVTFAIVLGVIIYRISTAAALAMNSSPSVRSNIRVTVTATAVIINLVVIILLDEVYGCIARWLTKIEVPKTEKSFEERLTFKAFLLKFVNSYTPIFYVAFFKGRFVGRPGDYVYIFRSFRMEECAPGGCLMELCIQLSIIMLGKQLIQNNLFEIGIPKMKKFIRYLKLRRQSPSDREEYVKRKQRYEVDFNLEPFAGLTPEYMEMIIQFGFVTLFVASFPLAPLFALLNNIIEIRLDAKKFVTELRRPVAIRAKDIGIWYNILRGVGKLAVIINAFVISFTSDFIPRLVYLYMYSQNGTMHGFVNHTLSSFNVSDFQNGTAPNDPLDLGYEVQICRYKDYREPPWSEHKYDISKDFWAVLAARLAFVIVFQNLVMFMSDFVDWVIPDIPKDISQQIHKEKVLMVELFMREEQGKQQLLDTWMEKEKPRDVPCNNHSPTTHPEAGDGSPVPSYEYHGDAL
# aSyn UTR inh: 5' untranslated region of α-synuclein, MLPCN primary screen; alpha-synuclein 5'UTR reporter, inhibitor activity; inhibition, % (tested at 7.5 µM); 300,000 compounds, 0.82% hits; in the data active = inhibition above about 60%;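 also: H4 neuroglioblastoma cells stably carrying SNCA 5'UTR luciferase fusion; 0% = DMSO wells and 100% = positive control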
# Jurkat NFkB inh: lowers PMA/ionomycin-induced NF-kB signal in Jurkat cells. PMA/ionomycin-induced NF-kB luciferase reporter, luminescence. inhibition, % at 4 µM. 330,000 compounds, 0.53% hits; in the data active = inhibition above about 50%
# KLF5 inhibitor: kruppel-like factor 5 inhibition | DLD-1 KLF5 promoter-luciferase reporter, luminescence | inhibition, % at 5 µM | 290,000 compounds, 0.23% hits | AID 1700;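 active = inhibition above a per-plate limit of that plate's mean compound inhibition plus 3 SD, cut at about 60% in these data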;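 also: 0% = DMSO wells and 100% = LY294002 at 200 µM; higher means less KLF5 promoter-driven luciferase light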
# ANO1 block: blocks the mouse calcium-activated chloride channel TMEM16A. HEK293 TMEM16A/YFP iodide influx fluorescence, ionomycin. normalized B-score (activity score, 25-100; higher = stronger inhibition) at 10 µM. 310,000 compounds, 1.2% hits. AID 588511;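 active = ratio plate-corrected score three or more library SD toward inhibition, starting fluorescence score within five deviations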;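 also: score derived from kinetic fluorescence span divided by baseline fluorescence per well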
# Jurkat NFkB conf: inhibitors of the PMA/ionomycin-induced NF-kB reporter in Jurkat cells, retest; shares compounds with Jurkat NFkB inh; 2,700 compounds, 27% hits; Jurkat NF-kB luciferase, 16 h; AID 435020; inhibition, % at 4 µM;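 active = inhibition reaching about 45% at 4 µM in either replicate, limit read from the data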;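 also: plate controls were PMA/ionomycin stimulated DMSO wells for no effect and unstimulated DMSO wells for full effect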
# * = called active by the depositor; i = inactive; · = no result given.
SMILES,697 NFkB inh,TMEM16A act,aSyn UTR inh,Jurkat NFkB inh,KLF5 inhibitor,ANO1 block,Jurkat NFkB conf
Cc1ccc(NC(=O)CN2C(=O)NC3(CCCc4ccccc43)C2=O)c([N+](=O)[O-])c1 (configuration not stated),8,i,18,-2,-34,i,·
O=C(Nc1c2c(nn1-c1ccccc1)CS(=O)C2)c1ccc2c(c1)OCO2 (configuration not stated),-16,i,-8,12,-3,i,·
O=C(COC(=O)c1ccc(O)cc1O)Nc1ncc(Cl)cc1Cl,23,i,-5,7,·,i,·
COc1cc2ccccc2cc1C(=O)NC1CCC(C)CC1 (configuration not stated),-59,i,·,95*,·,·,-47
CCCCCCSc1cc(C)nc2ncnn12,-31,i,3,11,·,i,·
Fc1ccccc1N=C1NN=C(c2ccccc2)CS1,-196,i,-199,-197,-72,i,-112
CCOc1cc(N2CCOCC2)c(OCC)cc1NC(=O)c1cc(S(=O)(=O)N2CCOCC2)ccc1F,-4,i,·,62*,·,·,23
CCCc1cc(C(=O)Nc2cc(C)ccc2O)no1,32,i,-250,92*,-117,i,61*
Cc1[nH]c(=O)c(C#N)c(C)c1Cl,-39,i,-1,-41,-1,i,·
Cc1cccc(N2CCN(C3CCCCC3NS(=O)(=O)c3ccccc3)CC2C)c1 (configuration not stated),-10,i,-10,7,-14,i,·
COc1cc(OC)cc(-c2cc3nc(C)c(CCC(=O)NC(C)CCc4ccco4)c(C)n3n2)c1 (configuration not stated),22,i,48,7,-7,i,·
COc1cccc(-c2c3c([nH]c(=O)c2C#N)CCc2cc(OC)ccc2-3)c1,-27,·,16,-3,-29,i,·
O=C(NNC(=S)NC(=O)c1cccnc1)c1ccc(F)cc1,-3,i,-11,4,5,i,·
O=C(NCc1ccccc1F)C1CCCN1C(=O)Nc1ccc(Cl)cc1 (configuration not stated),10,i,-19,0,-10,i,·
O=C(CN1C(=O)NC2(CCOc3ccccc32)C1=O)NCCc1ccccc1 (configuration not stated),-1,i,·,64*,·,·,14
C[n+]1c2n(c3ccccc31)N=C(c1cc(C(C)(C)C)c(O)c(C(C)(C)C)c1)CS2,-8,i,68*,52*,29,100*,3
Cc1cccc(NC(=O)N2CCN(Cc3ccc(Cl)cc3)CC2)c1,6,i,6,8,-1,i,·
O=C(/C=C/Nc1ccc(F)c(F)c1)c1cccs1,-240,i,-374,-182,-32,i,6
CC(=O)N1CCSc2ccc(S(=O)(=O)NCCc3ccc(C)cc3)cc21,-23,i,3,21,2,i,·
CC(Oc1ccc2ccc(=O)oc2c1)C(=O)NCCN1CCOCC1 (configuration not stated),-6,i,-1,3,-9,i,·
COc1ccc(N=C2S/C(=C\c3ccc(OCC(=O)O)cc3)C(=O)N2CCc2c[nH]c3ccccc23)cc1,9,i,-11,-1,-36,·,·
CCOc1ccccc1OCC(=O)NCCc1ccc(S(N)(=O)=O)cc1,9,i,-14,0,-13,i,·
CC(C)C(=O)Nc1ccc(S(=O)(=O)N2CCC(c3nc4ccccc4[nH]3)CC2)cc1,5,i,11,0,·,i,·
CC(OC(=O)c1ccc2c(c1)OCCO2)C(=O)c1ccccc1 (configuration not stated),-191,i,-133,-152,·,i,-122
O=C(CSC1=NCCS1)Nc1ccc2ccccc2c1,0,i,-49,-24,-17,i,·
SMILES,697 NFkB inh,TMEM16A act,aSyn UTR inh,Jurkat NFkB inh,KLF5 inhibitor,ANO1 block,Jurkat NFkB conf
C=CCN1C(=O)c2ccc(C(=O)NCC(=O)Nc3c(C)cc(C)cc3C)cc2C1=O,3,i,·,-1,·,·,·
CCOc1ccc(S(=O)(=O)Nc2ccccc2C(=O)Nc2ccccc2N2CCOCC2)cc1,-17,i,6,-10,-11,i,·
CCc1cc2cc(C(=O)Nc3ccc(F)cc3)sc2s1,6,i,-150,-48,-11,i,·
CCOC(=O)c1cccc(N2CC3CNC(=O)C2(C(=O)OC)N3C)c1 (configuration not stated),-19,i,·,9,·,·,·
COc1ccc(C(=O)/C=C/C(=O)N(CC(=O)NC2CCCCC2)Cc2ccccc2OC)c(O)c1,·,i,-36,·,-21,·,·
O=C(c1ccc(Oc2ccc([N+](=O)[O-])cc2Cl)cc1)N1CCCC1,14,i,-8,7,1,i,·
Cc1cnc(C(=O)Nc2ccc(F)cc2)cn1,-49,i,-101,-43,-88,i,·
COc1ccc2ccccc2c1C1NC(=O)c2ccccc2N1 (configuration not stated),·,i,·,·,·,·,·
COc1cc(OC)c(NC(=O)c2sc3ncn(CC(=O)N4CCN(c5ccccn5)CC4)c(=O)c3c2C)cc1Cl,-9,i,-25,15,-9,i,·
O=C(c1ccccc1)c1cnc(Nc2ccccc2Cl)s1,-149,i,-96,-156,-238,i,-72
Cc1nn(-c2ccccc2)c2nc(N)c(C#N)c(-c3ccc(C(C)(C)C)cc3)c12,-14,i,-22,-4,-21,i,·
O=C(Nc1ccon1)c1cc2c(s1)CCCC2,-13,i,-113,-157,-146,i,-84
CCn1c(=O)c2c(nc3n2CC(C)CN3CCc2ccccc2)n(C)c1=O (configuration not stated),-9,i,13,1,-9,i,·
COc1ccc2c(/C=C/c3cc[n+](C)cc3)c[nH]c2c1,-16,i,7,15,-18,i,·
CCn1c(/C=C/Nc2ccccc2)[n+](CC)c2ccc(Cl)cc21,-27,i,-46,58*,-5,i,9
COc1ccc(OCC(CO)N2CCN(c3ccccc3)CC2)cc1 (configuration not stated),·,i,·,·,·,·,·
CCCn1c(N)c(C(=O)CSc2nc(N)cc(=O)[nH]2)c(=O)n(C)c1=O,19,i,·,16,·,·,·
COc1ccc(-c2oc3cc(O)c(OC)c(O)c3c(=O)c2OC)cc1,-3,i,-45,19,·,i,·
Cc1nnc2ccc(-c3cccc(NS(=O)(=O)c4ccccc4Cl)c3)nn12,32,i,37,2,·,i,·
COc1cc(C2C(C#N)=C(N)Oc3cc(O)ccc32)cc(OC)c1OC (configuration not stated),-18,i,58,53*,4,i,10
COc1ccc(OCC(=O)Nc2ccc3oc(-c4ccncc4)nc3c2)cc1,-8,i,-18,-21,-3,i,·
CCOc1cc(/C=C(\C#N)c2nc3ccccc3[nH]2)ccc1OC(C)C(=O)O (configuration not stated),18,i,0,0,-33,i,·
Cc1cc(C)nc(/N=C(\N)Nc2cccc(OCc3ccccc3)c2)n1,-40,i,7,70*,-2,i,22
Cc1cc(NC(=O)c2ccc(S(=O)(=O)N3CCOCC3)cc2)nc2c1c(=O)oc1ccccc12,6,·,7,-28,-3,i,·
